High-throughput results (PubChem BioAssay)
Shown are actives, neighbours in structure and some others; about 4.9% of the full set was active somewhere.
TIM10 inh = inhibits growth of TIM10 yeast strain | S. cerevisiae TIM10 strain growth, BacTiter-Glo luminescence, 24 h | inhibition, % at 10 µM | 1.4% of 330,000 active;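 active = inhibition of 40% or more at the single tested concentration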;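 also: wild-type TIM10 isogenic control strain grown at permissive 25 °C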
NLRP3 yeast inh = NALP3 inhibition in yeast | Yeast reconstituted NLRP3/ASC/caspase-1, beta-gal luminescence, 24 h | inhibition, % at 10 µM | 0.39% of 330,000 active | AID 2825;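 active = inhibition of 50% or more; inactive = inhibition below 50%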
tim10-1 inh = inhibits growth of tim10-1 mutant yeast. S. cerevisiae tim10-1 ts strain growth, BacTiter-Glo, 24 h. inhibition, % at 20 µM. 2.2% of 330,000 active;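 active = inhibition of at least 40%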;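 also: mutant grown at 25 °C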
tim23-1 inh = tim23-1 yeast growth inhibition. inhibition, % at 20 µM. 1.3% of 330,000 active. AID 463212. S. cerevisiae tim23-1 growth, BacTiter-Glo luminescence, 24 h;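 active = growth inhibition of the mutant yeast at or above 50%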;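 also: temperature-sensitive mutant grown at 25 °C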
SKKanGAS inh = inhibitors of SKKanGAS S. pyogenes growth in kanamycin (SK-promoter or general growth effect); BacTiter-Glo, 6 h; inhibition, % at 7.5 µM; 1.3% of 300,000 active;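 active = mean replicate score, as percent of positive control median, at least 50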;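 also: strain carries kanamycin resistance gene driven by streptokinase promoter and grows in 40 µg/ml kanamycin; loss of luminescence reflects streptokinase promoter inhibition or plain growth inhibition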
NALP1 inh = NALP1 inhibition. S. cerevisiae NALP1/ASC/caspase-1 growth, X-gal OD620, 72 h. inhibition, % at 10 µM. 0.61% of 280,000 active; in the data active = inhibition mostly above about 24%, no sharp cut-off; inactive = mostly below about 32%
TIM10 conf = confirmation of TIM10 yeast growth inhibitors. 63% of 4,600 active. shares compounds with TIM10 inh. inhibition, % at 10 µM. S. cerevisiae tim10 strain growth, BacTiter-Glo luminescence, 24 h. AID 463215;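 active = inhibition of yeast growth at or above a set limit in either of two replicates at 10 µM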; also: this counterscreen used the strain with wild-type TIM10
tim23-1 confirm = confirmation of tim23-1 mutant yeast growth inhibitors | AID 463218 | shares compounds with tim23-1 inh | S. cerevisiae tim23-1 growth, BacTiter-Glo luminescence, 24 h | 83% of 4,400 active | inhibition, % at 20 µM;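 active = inhibition above about 39% in either of two replicate wells at 20 µM, limit read from the data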;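 also: temperature-sensitive tim23-1 mutant grown at 25 °C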
Large screens that a line does not name were inactive (follow-up assays come after a bar, where shown).

O=C(NCc1cccc(Cl)c1)C1CCN(S(=O)(=O)c2ccc(F)cc2)CC1	none
O=C1Nc2ccc(Br)cc2/C1=C/C(=O)c1ccc2c(c1)OCO2	TIM10 inh 53, tim23-1 inh 73 (no result: NALP1 inh) | TIM10 conf 64 | tim23-1 confirm inactive
CN(C)c1ccc(P(=O)(OCc2ccccc2)C(O)c2ccc(Br)cc2)cc1 (configuration not stated)	none (no result: NALP1 inh)
C=CCC1S/C(=N/N=C/c2cccs2)NC1=O (configuration not stated)	none
COc1ccc(C(C(=O)NCC2CCCO2)N(C(=O)CNC(=O)c2cccs2)c2ccc(C(C)=O)cc2)cc1OC (configuration not stated)	none
N/C(=N\OC(=O)c1ccccc1[N+](=O)[O-])c1cccnc1	none (no result: NALP1 inh)
Cc1ccc(Nc2ncccc2C(N)=O)cc1[N+](=O)[O-]	TIM10 inh 43, tim23-1 inh 56 | TIM10 conf 40 | tim23-1 confirm 69
CN(C)S(=O)(=O)c1cccc(NC(=O)C2CCN(S(=O)(=O)c3cccs3)CC2)c1	none (no result: SKKanGAS inh, NALP1 inh)
N#CC(C(=O)NC1CCCCC1)c1nc2ccccc2nc1N1CCOCC1 (configuration not stated)	none (no result: TIM10 inh, NLRP3 yeast inh, tim10-1 inh, tim23-1 inh, SKKanGAS inh)
CCOC(=O)CSC1=NC(=O)/C(=C\c2ccc(Cl)cc2)S1	TIM10 inh 50, tim23-1 inh 71 | TIM10 conf 58 | tim23-1 confirm 45
COC(=O)c1ccccc1NC(=S)NC(=O)c1ccc(C)cc1	TIM10 inh 51, tim23-1 inh 60 | TIM10 conf inactive | tim23-1 confirm 45
CCn1c(C)c(C)c2cc(C(=O)Nc3cccc(Cl)c3)ccc21	TIM10 inh 41, tim23-1 inh 52 | TIM10 conf 51 | tim23-1 confirm 57
Cc1cc2nc(-c3cc(N4CCOCC4)ccc3[N+](=O)[O-])ccn2n1	none
COc1cccc(/C=N/NC(=O)c2c(C)nc3ccc(Cl)cn23)c1O	TIM10 inh 48, tim23-1 inh 59, SKKanGAS inh 103 | TIM10 conf 65 | tim23-1 confirm 58
Oc1ccc(/C=C/c2ccc3ccccc3n2)cc1	TIM10 inh 44, tim23-1 inh 75 | TIM10 conf 47 | tim23-1 confirm 55
CN(C)c1ccc(C(=O)Nc2nnc(C3=COCCO3)o2)cc1	none
COc1cccc(/C=N/n2c(N)nc3ccccc32)c1OC	TIM10 inh 44, tim23-1 inh 60, SKKanGAS inh 53 | TIM10 conf 45 | tim23-1 confirm inactive
CC(=O)SC(C[N+](=O)[O-])c1cn(C(C)=O)c2ccccc12 (configuration not stated)	TIM10 inh 80, tim23-1 inh 89 | TIM10 conf 86 | tim23-1 confirm inactive
O=C(Nc1ccc2oc(-c3ccccc3F)nc2c1)c1ccccc1F	TIM10 inh 55, tim23-1 inh 61 | TIM10 conf 60 | tim23-1 confirm 79
CCOc1ccccc1NC(=O)CC1(CC(=O)N2CCOCC2)CCCC1	none (no result: SKKanGAS inh, NALP1 inh)
O=C(/C=C/c1ccccc1O)c1ccc(Cl)cc1	TIM10 inh 42, tim23-1 inh 56 | TIM10 conf 39 | tim23-1 confirm 58
O=C(CCCCl)NC1=NN(c2ccccc2)C(=O)C1	none (no result: TIM10 inh, NLRP3 yeast inh, tim10-1 inh, tim23-1 inh, SKKanGAS inh)
COc1ccc(-c2nnc(Sc3nc4ccccc4o3)c3ccccc23)cc1	TIM10 inh 42, tim23-1 inh 52 | TIM10 conf 36 | tim23-1 confirm 42
O=C(C#Cc1ccccc1)c1ccco1	TIM10 inh 56, tim23-1 inh 61, NALP1 inh 44 | TIM10 conf 69 | tim23-1 confirm 62
O=S1(=O)[C@H]2C[C@@H]3C=C[C@@]2(CN1Cc1ccc(F)cc1)O3	none
Clc1ccc(/C=C/c2ncc3ccccn23)cc1	none
CC(C)c1ccc2c(c1)C1(NN=C(c3ccccc3)S1)C(=O)N2 (configuration not stated)	TIM10 inh 51, tim23-1 inh 50, SKKanGAS inh 99 | TIM10 conf 40 | tim23-1 confirm 54
COc1ccc(-c2c(-c3ccccc3OC)oc3ccccc23)cc1F	none (no result: SKKanGAS inh, NALP1 inh)
CC(=O)N1c2ccc(N=Cc3cc(Br)cc(Br)c3O)cc2CC1C (configuration not stated)	TIM10 inh 73, tim23-1 inh 84 (no result: NALP1 inh) | TIM10 conf inactive | tim23-1 confirm 87
